Rows were chosen to be rich in hits. Some 3.1% of all compounds tested hit in one or more screens of this group.
HIF-2a inh = inhibitors of HIF-2a; 786-0 RCC cells HIF-2a reporter, luciferase luminescence, overnight; inhibition, % at 18.8 µM; hit rate 0.72% among 360,000; AID 624352;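 active = inhibition of the luminescence signal of 40% or more relative to plate controls, in a single-dose primary screen at 18.75 µM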
Peg3 prom inh = inhibitors of Peg3 promoter; hit rate 1.7% among 360,000; inhibition, % at 20 µM; HeLa PEG-Prom luciferase reporter, luminescence, overnight;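 active = inhibition of at least 50% at 20 µM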
TRPM1 prom inh = reduces MITF-dependent TRPM1 promoter luciferase signal; hit rate 0.83% among 330,000; inhibition, % at 12.5 µM; SK-MEL-5 TRPM1 promoter luciferase, 24 h;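 active = mean inhibition across replicates of 60% or more, whatever share of single replicates reaches that level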
ABHD5-PLIN5 inh = ABHD5-PLIN5 protein interaction inhibition; Q00G26+Q8WTS1; Split G. princeps luciferase complementation, luminescence, 4 h; inhibition, % at 4 µM; hit rate 0.78% among 360,000; AID 602281;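 active = inhibition above the mean inhibition across every tested compound plus 3 SD, cut at about 22% in these data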;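 note: 0% = DMSO only wells and the 100% control is not disclosed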
CF NFkB inh = blocks PAF-induced NF-kB reporter in cystic fibrosis cells; hit rate 0.86% among 360,000; KKLEB NF-kB-GFP reporter, GFP fluorescence overnight; inhibition, % at 5 µM; AID 588850;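 active = at least 50% inhibition at 5 µM, scaled per plate between neutral and stimulator controls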;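 note: PAF is a Pseudomonas aeruginosa culture filtrate used as stimulus; plate controls were PAF-stimulated DMSO wells for no effect and unstimulated DMSO wells for full effect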
KKLEB tox = reduces viability of KKLEB cystic fibrosis airway cells; KKLEB CF airway cells viability, ATPlite luminescence, overnight; stronger effect = lower value; cells stimulated with P. aeruginosa culture filtrate; activity change (cytotoxicity), % at 5 µM; hit rate 0.36% among 360,000; AID 602141;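 active = corrected activity change at or below -50% at 5 µM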
CF NFkB conf = confirmation of cystic fibrosis induced NF-kB inhibitors. KKLEB CF airway cells, PAF-induced NF-kB-GFP fluorescence, overnight. inhibition, % at 5 µM. AID 602472. hit rate 64% among 1,300. shares compounds with CF NFkB inh; in the data active = inhibition above about 40%;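 note: stimulus PAF is a Pseudomonas aeruginosa filtrate and not platelet activating factor; plate controls were DMSO wells with stimulus for no effect and unstimulated DMSO wells for full effect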
* = called active by the depositor; i = inactive; . = no result given.

SMILES	HIF-2a inh	Peg3 prom inh	TRPM1 prom inh	ABHD5-PLIN5 inh	CF NFkB inh	KKLEB tox	CF NFkB conf
O=[N+]([O-])c1ccc2ncnc(N3CCN(Cc4ccc5c(c4)OCO5)CC3)c2c1	11	12	5	0	68*	10	85*
O=C(Nc1cccc(C(F)(F)F)c1)C1CCN(S(=O)(=O)c2cccnc2)CC1	-6	8	3	0	28	4	.
CCC(CO)Oc1cc(NCc2ccccc2C(F)(F)F)c2ncn(C(C)C)c2c1 (stereo not given)	22	39	5	2	61*	-17	11
Cc1cccc(CCNS(=O)(=O)c2ccc3c(c2)CCN3C(=O)CCC(=O)O)c1	-5	0	-1	4	-32	-5	.
CC(=O)Oc1ccc(N(C(C)=O)S(=O)(=O)c2ccc(Cl)cc2)c2ccccc12	23	4	17	3	86*	-12	70*
O=C(NC1CC1)c1cccc(S(=O)(=O)Nc2ccccc2F)c1	7	1	-10	0	-22	-1	.
COc1ccc2[nH]c3c(c2c1)CCN1C(=O)C(CC(=O)NCCC2=CCCCC2)C[C@H](C(=O)N2CCCCC2)[C@@]31CCc1ccccc1 (stereo not given in full)	2	27	11	-3	56*	-49	81*
COc1ccccc1N1C(=O)C2CC(C)=C(C)CC2C1=O (stereo not given)	9	7	-6	-3	-6	-12	.
CCOC(=O)c1cccc(NC(=O)C2CCCN(c3nnc(N4CCCC4=O)s3)C2)c1 (stereo not given)	2	18	.	0	4	11	.
COc1ccc(OC)c(-c2nnc3n2N=C(c2ccc(OC)c(OC4CCOC4)c2)CS3)c1 (stereo not given)	20	2	71*	-4	54*	-10	65*
CC(=O)Nc1cccc(-c2cn3ccccc3n2)c1	-115	-52	-15	10	2	-3	.
C=C1C(=O)O[C@@]23[C@H]1CC[C@@H](C)[C@@H]2CC[C@@]1(C)O[C@@H]31	19	-102	85*	13	54*	4	71*
O=C1Cc2c([nH]c3ccc(Br)cc23)-c2ccccc2N1	i	95*	-13	6	85*	-25	106*
Cc1cccc(C(=O)NNC(=O)CCCCC(=O)NNC(=O)c2cccc(C)c2)c1	19	11	.	-4	-6	10	.
Cc1ccc(S(=O)(=O)N(C)CC(=O)NCCCn2nc(C)cc2C)cc1	14	3	14	0	0	-6	.
CCOC(=O)C1=NNC2(c3ccc(Cl)cc3)C(=O)N(c3ccc(C)cc3)C(=O)C12 (stereo not given)	4	7	1	-3	7	-2	.
COC(=O)c1c(N)sc(C(=O)N2CCOCC2)c1C	13	-3	6	2	10	-2	.
Cc1cc(C)cc(N(CCC#N)C(=O)COC(=O)C2CCN(c3ccc(C(F)(F)F)cn3)CC2)c1	2	23	5	5	20	0	.
COc1ccc(-c2csc(/C(C#N)=C\c3ccc(O)c([N+](=O)[O-])c3)n2)cc1OC	-51	50	4	3	79*	-2	80*
O=C(/C=C/c1cccc([N+](=O)[O-])c1)NC(=S)Nc1ccc(CN2CCOCC2)cc1	14	21	0	0	67*	-34	55*
COc1cc(C(=O)NCCOc2ccccc2C)cc(OC)c1OC	10	16	7	5	2	-3	.
CCOc1cccc2sc(NC(=O)CCS(=O)(=O)c3ccccc3)nc12	-57	53*	13	4	59*	-19	26
COc1ccc(CCNc2nc(-c3cccnc3)nc3ccccc23)cc1OC	-17	49	-12	0	58*	-28	16
COc1cc(CCc2ccccc2)c(C(=O)O)c(O)c1C/C=C(/C)CCC=C(C)C	-1	57*	-4	-2	60*	-19	71*
N#Cc1cccc(S(=O)(=O)Nc2c(NC3CCCCC3)c3ccccc3oc2=O)c1	7	14	13	3	4	0	.
SMILES	HIF-2a inh	Peg3 prom inh	TRPM1 prom inh	ABHD5-PLIN5 inh	CF NFkB inh	KKLEB tox	CF NFkB conf
CCN(CC)CCN(C(=O)CCS(=O)(=O)c1ccccc1)c1nc2cc3c(cc2s1)OCO3	12	31	31	7	53*	-7	3
CC(=O)OCC(=O)C1(O)CCC2C3CCC4=CC(=O)CCC4(C)C3(Cl)C(O)CC21C (stereo not given)	14	-5	-3	2	77*	17	-12
CCOC(=O)c1c(C)[nH]c(C(=O)CSc2nnc(-c3ccncc3)n2CC)c1C	22	21	-6	5	19	0	.
COc1ccc(OC)c(/C=C/C(=O)N2C(=O)c3cccc(N)c3C2=O)c1	7	64*	55	3	60*	-40	37
COc1ccc(C(C)C)cc1-c1cc(C(=O)NCc2cccc(C(F)(F)F)c2)[nH]n1	-2	13	.	-8	20	-25	.
COc1ccc(CCNC(=O)COc2nncc3ccccc23)cc1	17	5	-7	0	4	7	.
CC(C)CN1C(=O)N(c2ccc(Cl)cc2)C(C)(O)CC1(C)C (stereo not given)	12	-10	-3	-1	-4	2	.
CC(=O)Oc1ccccc1C(=O)Oc1ccc(/C=N/n2cnnc2)cc1	15	9	-5	4	73*	-15	64*
Cc1ccc(S(=O)(=O)Oc2cccc([N+](=O)[O-])c2)cc1	-72	0	-25	0	-6	4	.
O=C(Nc1ccc(O)c2c(=O)cc(-c3cccc(Cl)c3)oc12)c1ccc(F)cc1	-21	-15	-6	-1	-26	6	.
COc1ccc(Cc2c(-c3ccco3)nc3ccc(Br)cn23)c(C)c1	-21	5	.	43*	53*	-26	-13
COc1ccc(S(=O)(=O)NCC(=O)Nc2cccc(C)c2C)cc1OC	13	9	8	-3	2	8	.
CC(=O)c1ccc(NC(=O)Nc2ccc3c(c2)N(C)C(=O)CS3)cc1	-50	-14	-16	7	72*	-34	53*
COC(=O)[C@@H]1CCCN1C(=O)CCc1nnc(CCC2CCCCC2)o1	-199	-211	-61	-4	4	-25	.
